This note sets out measurements from PubChem BioAssay (EPA / NIEHS).

Results filed as inconclusive are left out. The source made the active and inactive calls. How the source made its calls, unless noted: active means hit-call score of the fitted dose curve at least 0.9, where 1 is the maximum; inactive means score below 0.9.

A short description of test [1]: CCTE_Mundy_HCI_Cortical_Synap_Neur_Matur_NeuriteCount: CCTE's Synaptogenesis and Neurite Maturation Assay in rat cortical cells for Neurite Count, Mundy Lab (AID 2284222).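 Further: exposure from day 7 to day 12 in vitro with readout at day 12.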 Put shortly:
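Rat cortical neurons, 96-well; AraC DIV 5; chemical + media change DIV 7; end DIV 12. Fix PFA/Hoechst, anti-MAP2 + anti-synaptophysin IF. HCI neurite count vs DMSO baseline.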

Test [2] can be described thus: CCTE_Mundy_HCI_Cortical_Synap_Neur_Matur_CellBodySpotCount: CCTE's Synaptogenesis and Neurite Maturation Assay in rat cortical cells for Cell Body Spot Count, Mundy Lab (AID 2284223). The gist of the method:
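Rat cortical neurons; AraC @ DIV 5; dose + media change DIV 7; fix DIV 12; anti-MAP2/anti-synaptophysin IF, Hoechst; HCI count of soma synaptophysin puncta/neuron; DMSO = negative control.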

Test [3] in a line: BSK_BT_PBMCCytotoxicity: PBMC Cytotoxicity Assessment in the BioMAP Diversity Plus: BT Assay (AID 2284225).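 Further: PBMC viability measured by Alamar Blue dye reduction fluorescence.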 Conditions: primary human B cells with PBMC. Put shortly: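 PBMC (75,000/well) pretreated with compound 1 h, then activated with SEB and TSST-1 (20 ng/mL each final), incubated 90 h; Alamar Blue added 6 h, fluorescence read at 546/580 nm. Fitted relative to DMSO.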
Read-out in test [4]: Secreted IgG (sIgG), gene 3500
Kind of test: BSK_BT_sIgG: BioMAP Diversity Plus: BT Assay for Secreted IgG (sIgG) Biomarker Activity (AID 2284226). Conditions: primary human B cells with PBMC. The gist of the method: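 Human B cell plus PBMC co-culture; secreted IgG measured by ELISA 24 h after chemical dosing. Response fitted in positive direction relative to DMSO baseline.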

A short description of test [5]: BSK_BT_Bcell_Proliferation: Viability Assessment in the BioMAP Diversity Plus: BT Assay for B cell Proliferation (AID 2284227). The note with it: primary human B cells with PBMC. The gist of the method:
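Human B cell/PBMC co-culture; test chemical added; 72 h; TCA fix (10%), 0.1% SRB stain, A560 for total protein as a proliferation read-out; positive-direction fit vs DMSO baseline.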

Read-out in test [6]: Interleukin 6 (IL6), IL6 (gene 3569)
The test is described as follows: BSK_BT_xIL6: BioMAP Diversity Plus: BT Assay for Interleukin 6 (IL6) Biomarker Activity (AID 2284228). The note with it: primary human B cells with PBMC. Put shortly:
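B cells and peripheral blood mononuclear cells (human primary co-culture) were dosed with chemical, and after 24 h IL-6 released into the medium was measured by Luminex xMAP. Responses were analysed as gain of signal over DMSO control.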

Read-out in test [7]: Interleukin 17A (IL17A), IL17A (gene 3605)
Kind of test: BSK_BT_xIL17A: BioMAP Diversity Plus: BT Assay for Interleukin 17A (IL17A) Biomarker Activity (AID 2284229). The note with it: primary human B cells with PBMC. Put shortly:
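Secreted IL-17A was the measured endpoint, read by Luminex xMAP multiplex in supernatants of a human B cell/PBMC co-culture harvested 24 h after chemical dosing. Signal increase relative to DMSO defined activity.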

Read-out in test [8]: Tumor necrosis factor (Homo sapiens) (UniProt P01375)
Kind of test: BSK_BT_xTNFa: BioMAP Diversity Plus: BT Assay for Tumor necrosis factor alpha (TNF-alpha) Biomarker Activity (AID 2284230). Conditions: primary human B cells with PBMC. The gist of the method: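 Read-out: Luminex xMAP quantitation of secreted TNF-alpha from a B cell/PBMC co-culture 24 h after compound addition. Signal analysed relative to DMSO vehicle, positive fitting direction.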

Read-out in test [9]: Vascular cell adhesion molecule 1 (VCAM1), VCAM1 (gene 7412)
The test is described as follows: BSK_MyoF_VCAM1: BioMAP Diversity Plus: MyoF Assay for Vascular cell adhesion molecule 1 (VCAM1) Biomarker Activity (AID 2284231). The note with it: primary human lung fibroblasts. The gist of the method:
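ELISA read-out of VCAM-1 on human lung fibroblasts 24 h after chemical treatment, with positive-direction curve fitting relative to DMSO controls. Parallel cultures were stained with sulforhodamine B for total protein to flag overt cytotoxicity.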

Test [10] can be described thus: TAMU_HCS_1.5hr_SingleDonor1434_Cytotoxicity: Cytotoxicity Assessment using High-content Screening (HCS) Fluorescent Imaging for the Texas A&M University (TAMU) 1.5-hr Human Induced Pluripotent Stem Cell (iPSC)-derived Cardiotoxicity Assay (AID 2284234; active means hit-call score of the fitted dose curve at least 0.9, where 1 is the maximum). The gist of the method:
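Human iPSC-derived cardiomyocytes dosed at 0.2, 1, 10, 100 uM final (0.5% DMSO) for 90 min at 37 C. Hoechst 33342-stained nuclei counted by 10x high-content imaging; POD is EC10, a 10% drop in total cell count versus DMSO.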

Test [11] is described as follows: TAMU_PeakParms_SingleDonor1434_QT: Texas A&M University (TAMU) 1.5-hr Human Induced Pluripotent Stem Cell (iPSC)-derived Cardiomyocytes Calcium (Ca+2) Flux Assay for Cardiotoxicity: QT (decay-rise ratio) (AID 2284235; active means hit-call score of the fitted dose curve at least 0.9, where 1 is the maximum). The gist of the method: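 iPSC-derived cardiomyocytes (single donor 1434) dosed at 0.2, 1, 10, 100 uM final in 0.5% DMSO, 90 min at 37C. Ca2+ flux fluorescence decay/rise ratio; EC05 (5% increase versus DMSO) as POD, excluding beat-arrest and severe-notch data.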

The nature of test [12]: CCTE_Mundy_HCI_Cortical_NOG_BPCount: CCTE's Neurite Outgrowth Assay in rat cortical cells for Branch Point Count, Mundy Lab (AID 2284237). Put shortly:
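Measured 50.33 h after dosing, this morphology endpoint uses rat primary cortical cultures labelled for betaIII-tubulin. Branch points are quantified by high-content imaging, with DMSO as negative control and baseline.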

Read-out in test [13]: Collagen I, COL1A1 (gene 1277)
Kind of test: BSK_MyoF_CollagenI: BioMAP Diversity Plus: MyoF Assay for Collagen I Biomarker Activity (AID 2284238). The note with it: primary human lung fibroblasts. Put shortly: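 Lung fibroblasts (human primary) dosed, 24 h; Collagen I by ELISA; positive-direction fit vs DMSO control. Parallel SRB total-protein staining (0.1% SRB, 10% TCA fixation, 560 nm) flags overt cytotoxicity.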

Read-out in test [14]: Collagen III, COL3A1 (gene 1281)
Kind of test: BSK_MyoF_CollagenIII: BioMAP Diversity Plus: MyoF Assay for Collagen III Biomarker Activity (AID 2284239). The note with it: primary human lung fibroblasts. The gist of the method: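 ELISA read-out of collagen III from human lung fibroblasts after 24 h of chemical treatment. The DMSO control served as negative control and baseline, with values fitted in the positive direction.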

Test [15] is described as follows: CCTE_Mundy_HCI_hNP1_Casp3_7: CCTE's Caspase-Glo 3/7 Assay in human neuroprogenitor cells for Apoptosis, Mundy Lab (AID 2284240). Put shortly: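 Luminescent caspase-3/7 readout, 26.5 h post-dose, in human neural progenitor cells from WA09 embryonic stem cells. Cells grew 40–44 h at 37 °C, 5% CO2 before chemical addition. Activity analysed as signal increase over DMSO baseline.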

Test [16] can be described thus: CCTE_Mundy_HCI_hNP1_CellTiter: CCTE's Cell Titer-Glo 2 Assay in human neuroprogenitor cells for Viability, Mundy Lab (AID 2284241; active means hit-call score of the fitted dose curve at least 0.9, where 1 is the maximum). Put shortly: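 Viability read as luminescent ATP content (CellTiter-Glo, 30 min room temperature) twenty-four hours after dosing, relative to DMSO. Cells: WA09-derived hNP1 neuroprogenitors on poly-L-ornithine/laminin, plated 40 to 44 hours before chemical.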

A short description of test [17]: CCTE_Mundy_HCI_Cortical_Synap_Neur_Matur_NeuronCount: CCTE's Synaptogenesis and Neurite Maturation Assay in rat cortical cells for Neuron Count, Mundy Lab (AID 2284242; active means hit-call score of the fitted dose curve at least 0.9, where 1 is the maximum). Put shortly:
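Rat primary cortical cells, AraC added at DIV 5, dosed with media change from DIV 7 to DIV 12. Fixed, Hoechst-stained and immunolabelled for MAP2 and synaptophysin; neuron number counted by high-content imaging, loss fitted versus DMSO.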

Sequence of Tumor necrosis factor (Homo sapiens) (P01375 whole entry, looked up): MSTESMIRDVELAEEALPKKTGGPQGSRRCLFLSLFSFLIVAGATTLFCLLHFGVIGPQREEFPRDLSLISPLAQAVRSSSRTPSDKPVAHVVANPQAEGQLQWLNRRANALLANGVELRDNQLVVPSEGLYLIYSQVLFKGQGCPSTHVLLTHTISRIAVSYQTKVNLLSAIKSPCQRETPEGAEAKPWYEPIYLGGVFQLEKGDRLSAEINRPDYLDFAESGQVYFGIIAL

`CCCCC(CC)COP(=O)(Oc1ccccc1)Oc1ccccc1` (centres undefined): the call in test [1], in test [2], in [11] and in test [12] was inactive. In addition, the AC50 in test [3] is 36.7 µM (active); in test [4] it was 16.1 µM (active); in [5], 31.3 µM (active); in [6] it was 20 µM (active); in test [7], 20 µM (active); in test [8], 20 µM (active). Besides, the AC50 was 11.1 µM (active) in [9], 50 µM (active) in test [10], 9.47 µM (active) in test [13] and 9.45 µM (active) in test [14].

`CCC1(c2ccccc2)C(=O)N=C(O)NC1=O` (centres undefined): the compound was called inactive in test [1], in test [2], in [12], in test [15], in [16] and in test [17].

Take `c1ccc2c(c1)sc1ccccc12`: the result in [3], in test [4], in test [5], in test [6], in [7] and in [8] was inactive. Also, the outcome in test [9], in test [13] and in test [14] was inactive.

On to `O=P(OCC(Br)CBr)(OCC(Br)CBr)OCC(Br)CBr` (centres undefined), for which the outcome in test [3], in [13] and in test [14] was inactive. The AC50 in test [4] was 16.9 µM (active); in [5], 23.9 µM (active); in test [6] it was 17.4 µM (active); in test [7], 17.4 µM (active); in test [8], 33.6 µM (active); in test [9], 17.4 µM (active).

For `CCCCC(CC)COC(=O)c1c(Br)c(Br)c(Br)c(Br)c1C(=O)OCC(CC)CCCC` (centres undefined), the outcome in [3], in test [4], in test [5], in [6], in test [7] and in test [8] was inactive. In addition, the outcome in test [9], in test [13] and in test [14] was inactive.

Take `Nc1ccc([N+](=O)[O-])cc1Cl`: the result in test [3], in test [4], in [5], in test [6], in test [7] and in test [8] was inactive. Further, the outcome in test [9], in test [13] and in [14] was inactive.

Regarding `CCOP(=S)(OCC)SCS(=O)(=O)CC`, the outcome in [3], in test [4], in test [5], in test [6], in test [7] and in test [8] was inactive. Also, the result in [9], in test [13] and in test [14] was inactive.

As to `ClC(Cl)=C(c1ccc(Cl)cc1)c1ccccc1Cl`, the half-maximal activity concentration (AC50) is 37.2 µM (active) in test [3]; 29.6 µM (active) in test [4]; 34.4 µM (active) in test [5]; 30 µM (active) in test [6]; 27.3 µM (active) in test [7]; 31.1 µM (active) in test [8]. Besides, the AC50 in test [9] was 5.1 µM (active); in [13], 4.93 µM (active); in test [14], 7.34 µM (active).

In the case of `COP(=O)(O)OC`, the result in [3], in test [4], in test [5], in test [6], in [7] and in test [8] was inactive. Also, the result in test [9], in test [13] and in test [14] was inactive.

With `O=S(=O)(F)C(F)(F)C(F)(F)C(F)(F)C(F)(F)C(F)(F)C(F)(F)C(F)(F)C(F)(F)F`, the outcome in test [3], in test [4], in [5], in [6], in test [7] and in test [8] was inactive. For the same compound, the result in test [9], in [13] and in test [14] was inactive.

`c1cc2c3c(cccc3c1)CC2`: the call in [10] and in [11] was inactive.

Take `C=CC(=O)OCC(CC)(COC(=O)C=C)COC(=O)C=C`: the AC50 is 2.98 µM (active) in test [3]; 0.516 µM (active) in [4]; 2.36 µM (active) in [5]; 1.46 µM (active) in [6]; 2.18 µM (active) in [7]; 2.61 µM (active) in test [8]. For the same compound, the AC50 was 2.5 µM (active) in test [9], 4.69 µM (active) in [13] and 4.87 µM (active) in [14].

Turning to `O=P(Oc1ccccc1)(Oc1ccccc1)Oc1ccccc1`, the outcome in test [11] was inactive.

A word on the AC50: it is the midpoint of the concentration-response curve, whichever way the signal moves.
